About 4,000 (2.1%) of roughly 190,000 compounds were called active. Rule as the data show it: active = inhibition above about 58%; inactive = the rest, inconclusive results apart; tested in S. cerevisiae. The list comes from a sample in which actives are over-represented; it also holds similar structures and randomly drawn compounds.
Experiment: growth inhibition of WT strain, primary screen, mitochondrial fusion inhibitor project, WT and mutant strains, chemical genetic (AID 1362)
Details: mitochondrial fusion phenotypic screen, at 10 µM
[1] = WT strain, growth inhibition, stronger effect = higher value

Compound | inhibition [1] | inhibition (mutant strain inhibition) [%]
O=C(Nc1ccccc1F)c1ccc(Cn2cc(Br)cn2)cc1 | 10.6% (inactive) | -0.75
N=C(N)SCc1cccc2ccccc12 | 41% (inactive) | 10.9
Cc1cc(C)c(C2C3=C(Nc4c2c(C)nn4-c2ccccn2)c2ccccc2C3=O)c(C)c1 (configuration not stated) | 78.7% (active) | 55
O=C(NC1CC1)c1ccc(-c2ccccc2)cc1 | -18.3% (inactive) | 8.3
CCOc1cccc(/C=C/c2ccc3ccccc3n2)c1OC(C)=O | 33% (inactive) | 25.6
COc1ccc(NS(=O)(=O)c2ccc(O)c(C(=O)OCC(=O)NC3CCCCC3)c2)cc1 | -15% (inactive) | 17.3
Cc1n[nH]c(=O)n1-c1ccc(C(C)C)cc1 | -5.29% (inactive) | -2.69
CCN(CC)CCN(C(=O)c1ccc(N2C(=O)CCC2=O)cc1)c1nc2cc3c(cc2s1)OCO3 | 2.8% (inactive) | -0.18
COc1ccccc1CNC(=O)CNC(=O)c1cn(-c2ccccc2OC)c(=O)c2ccccc12 | -8.54% (inactive) | 3.48
CCc1ccccc1N1C(=O)C2C3CC(=O)C(c4ccccc43)C2C1=O (configuration not stated) | 5.26% (inactive) | 3.48
CC(C)c1ccc2c(c1)c(SC(C)(C)C)c(CC(C)(C)C(=O)O)n2Cc1ccc(Cl)cc1 | 70.4% (active) | 23.5
C=CCc1cccc2cc(C(=O)NC3CCCC3)c(=O)oc12 | 3.26% (inactive) | 9.03
CS(=O)(=O)N1CCc2cc(C(=O)Nc3ccccc3)ccc21 | -2.67% (inactive) | -18.5
CCS(=O)(=O)Nc1cccc(-c2cc(-c3ccccc3)c3cc(C)ccc3n2)c1 | 69.3% (active) | -17.6
CCOc1cccc(OCCCOc2cccc3cccnc23)c1 | 60.8% (active) | 26
COc1cccc(CC2(CO)CCCN(Cc3nc(-c4cccs4)oc3C)C2)c1 (configuration not stated) | 19.9% (inactive) | 6.17
CSc1ccccc1NC(=O)CN(C)CC(=O)Nc1ccc(Cl)cc1[N+](=O)[O-] | 70% (active) | 21.8
COc1ccccc1NC(=O)C1=C(C)Nc2nnnn2C1c1cccc(Br)c1 (configuration not stated) | -12.6% (inactive) | -7.01
Cc1cccc(OCC(O)CN2CCN(CCN3C(=O)c4cccc5cccc(c45)C3=O)CC2)c1C (configuration not stated) | 64.5% (active) | 57.3
CC(=O)NCC(=O)N(Cc1ccco1)C1(C(=O)NC2CCCC2)CCCCC1 | -0.52% (inactive) | 10.2
COc1cccc(N(Cc2nnc3n2CCCCC3)C(=O)Nc2ccccc2F)c1 | 9.35% (inactive) | 6.31
[O-][n+]1c2c(nn1-c1ccc(Cl)c(Cl)c1)-c1nonc1CC2 | 38% (inactive) | 6.81
COc1ccccc1CSc1nc2ccccc2[nH]1 | -4.85% (inactive) | -2.06

Compound | inhibition [1] | inhibition (mutant strain inhibition) [%]
Cc1cccc(NC(=S)NCc2ccc3[nH]c4c(c3c2)CCCC4)c1 | 75.3% (active) | 51.7
Cn1c(N)c(C(=O)COC(=O)c2ccccc2NCc2ccco2)c(=O)n(C)c1=O | 12.2% (inactive) | -19.6
CCCCN(CC)CCCNC(=O)c1ccc(CSc2nc3ccncc3[nH]2)cc1 | 7.78% (inactive) | 7.15
CCOc1ccc(-c2n[nH]c(C)c2-c2ccccn2)c(O)c1 | -20.5% (inactive) | 3.26
Cc1cccc(NC(=O)c2nnn(-c3cccc(C(F)(F)F)c3)c2N)c1 | -4.08% (inactive) | -7.16
CCN(c1ccc2c(c1)OCO2)S(=O)(=O)c1cc(Br)cc2c1N(C(=O)C1CC1)CC2 | 82.3% (active) | 13.7
C/C(=C\C(=O)c1cccnc1)Nc1ccc(C)c(C)c1 | 21.1% (inactive) | 23
O=C(/C=C/c1ccccc1)N/C(=C/c1ccccc1)C(=O)Nc1ccccc1O | -8.09% (inactive) | -0.03
O=C(NCCCNc1ccc([N+](=O)[O-])cc1Cl)c1ccccc1F | -8.75% (inactive) | -6.43
COC(=O)C1=C(C)N(C)C(=S)NC1c1cc(OC)ccc1OC (configuration not stated) | 4.73% (inactive) | 3.84
Brc1ccc2nc(N3CCCC3)sc2c1 | 14.9% (inactive) | 19.6
Cc1cc(C)nc(Nc2cc([N+](=O)[O-])ccc2C)n1 | -4.85% (inactive) | 9.39
N#Cc1c(N)nc2c(c1N)CC(C(F)(F)F)O2 (configuration not stated) | -7.69% (inactive) | 1.1
Cc1cc(C)nc(NS(=O)(=O)c2ccc(N/C=C\C(=O)c3cccs3)cc2)n1 | -2.27% (inactive) | 7.04
CS(=O)(=O)n1nc(-c2ccco2)nc1N | -0.21% (inactive) | -16.1
CCOC(=O)N1CCN(C(=O)Cn2cnc3ccccc3c2=O)CC1 | -8.2% (inactive) | -9.03
CCn1c(=S)[nH]c2sc3c(c2c1=O)CCCCC3 | 44.5% (inactive) | 47.1
C=CCn1c(=N)n(CC(O)COc2ccc(OC)cc2)c2ccccc21 (configuration not stated) | 10.5% (inactive) | -4.41
COc1cccc(N(CC(=O)Nc2cccc(N(C)S(C)(=O)=O)c2)S(C)(=O)=O)c1 | -5.64% (inactive) | 2.31
O=C(NCCc1c[nH]c2ccccc12)c1cc2ccccc2oc1=O | 15.8% (inactive) | -4.03
O=C1c2ccccc2NC(c2ccccn2)N1NS(=O)(=O)c1ccccc1 (configuration not stated) | -4.85% (inactive) | -14.2
COc1ccc(OC)c2c(N)c(C#N)c(C(F)(F)C(F)(F)F)nc12 | 61.3% (active) | -8.43
Cc1ccc(C(NC(=O)N2CCCC2)C(Cl)(Cl)Cl)cc1F (configuration not stated) | 10.1% (inactive) | 18.2

Source: PubChem BioAssay AID1362 (SRMLSC, 2008)
